HSP90 inh = HSP90 inhibitors, primary screen, cell lysate, luminescence. Heat shock protein HSP 90 (rabbit reticulocyte lysate; luciferase refolding). Rabbit reticulocyte lysate, luciferase refolding luminescence, 3 h. inhibition, % at 5.6 µM. actives 0.91% (n = 290,000);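 active = inhibition above the screen-wide mean plus 3 SD, computed separately per campaign, cut at about 16% in these data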;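 note: 0% = DMSO wells and 100% = 60 µM geldanamycin wells; inhibitors lower the luminescence because luciferase stays unfolded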
SENP8 block-1 = human SENP8 protease inhibitors, primary screen, biochemical, fluorescence, Nedd8 protein substrate, uHTS; Sentrin-specific protease 8 (Homo sapiens), Q96LD8; recombinant SENP8; inhibition, % at 20 µM; actives 0.64% (n = 360,000); AID 602440, 2012; in the data active = inhibition mostly above about 40%, no sharp cut-off; inactive = mostly below about 27%
Target sequence (Q96LD8 whole entry, looked up): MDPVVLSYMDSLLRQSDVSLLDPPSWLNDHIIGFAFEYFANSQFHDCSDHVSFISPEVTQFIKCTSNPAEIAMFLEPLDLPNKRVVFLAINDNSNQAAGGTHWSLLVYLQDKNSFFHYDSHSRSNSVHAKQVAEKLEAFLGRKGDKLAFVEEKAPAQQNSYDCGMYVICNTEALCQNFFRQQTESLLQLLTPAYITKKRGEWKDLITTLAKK
SENP8 block-2 = SENP8 protease inhibitors, primary screen, biochemical, luminescence; purified SENP8, Z-RLRGG-aminoluciferin cleavage; actives 1.2% (n = 330,000); inhibition, % at 10 µM; AID 2540, 2010; Sentrin-specific protease 8 (Homo sapiens), Q96LD8; in the data active = inhibition above about 50%
Platelet DG rel = inhibitors of platelet dense granule secretion, primary screen, cell-based, MLPCN, human platelets. human platelet-rich plasma, SFLLRN dense granule ATP release, luminescence. inhibition, %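 (compounds screened at 7.5 µM in platelet-rich plasma)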. actives 0.22% (n = 300,000);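 active = mean replicate score, as percent of positive control, at or above 50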
SENP6 block = SENP6 protease inhibitors, primary screen, biochemical, luminescence, uHTS | Sentrin-specific protease 6 (Homo sapiens), Q9GZR1 | Recombinant SENP6 catalytic domain, aminoluciferin luminescence | inhibition, % at 10 µM | actives 1.8% (n = 330,000) | AID 2599, 2010;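 active = inhibition above about 50% at the single tested dose, limit read from the data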;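 note: plate controls were DMSO wells with enzyme for no effect and DMSO wells lacking enzyme for full effect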
SENP7 inh = SENP7 protease inhibitors, primary screen, biochemical, luminescence, uHTS. actives 1.5% (n = 330,000). inhibition, % at 5 µM. Sentrin-specific protease 7 (Homo sapiens), Q9BQF6. AID 434973, 2010. recombinant SENP7, Z-RLRGG-aminoluciferin luminescence, 40 min;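 active = inhibition above about 50% at the single test dose, limit read from the data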;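 note: plate controls were DMSO with enzyme for no effect and no enzyme buffer wells for full effect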
SENP8 conf = SENP8 protease inhibitors, retest, confirmation, biochemical, luminescence, single concentration; shares compounds with SENP7 inh; Recombinant SENP8, Z-RLRGG-aminoluciferin luminescence, 60 min; inhibition, % at 12.5 µM; actives 40% (n = 6,200); AID 488912, 2010;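 active = mean inhibition across replicates above about 50%, limit read from the data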
SENP6 conf = SENP6 protease inhibitors, confirmation, biochemical, luminescence, single concentration | shares compounds with SENP7 inh | recombinant SENP6, Z-RLRGG-aminoluciferin luminescence | inhibition, % at 12.5 µM | actives 58% (n = 6,200) | AID 488915, 2010
SENP7 conf = SENP7 protease inhibitors, retest, confirmation, biochemical, luminescence, single concentration | shares compounds with SENP7 inh | recombinant SENP7, Z-RLRGG-aminoluciferin luminescence, 40 min | inhibition, % at 12.5 µM | actives 69% (n = 6,200) | AID 488917, 2010
Casp3 SENP sel = caspase-3 protease inhibitors, confirmation, selectivity assay for SENP inhibitor project, biochemical, single concentration; shares compounds with SENP7 inh; purified caspase-3, Z-DEVD-aminoluciferin luminescence, 60 min; inhibition, % at 12.5 µM; actives 60% (n = 6,200);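 active = mean inhibition above about 50%, limit read from the data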;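 note: plate controls were enzyme with DMSO for no effect and wells without caspase-3 for full effect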
Target sequence (P42574 28-227 limits assumed): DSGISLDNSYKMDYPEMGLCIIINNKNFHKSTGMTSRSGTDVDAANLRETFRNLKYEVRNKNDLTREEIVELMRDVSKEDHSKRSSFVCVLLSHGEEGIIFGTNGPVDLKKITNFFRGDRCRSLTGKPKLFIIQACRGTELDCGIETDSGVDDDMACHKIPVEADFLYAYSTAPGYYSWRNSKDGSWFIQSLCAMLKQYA
Luc interf = luminescence interference (SENP counter-screen); AID 488919; inhibition, % at 12.5 µM; actives 39% (n = 6,200); shares compounds with SENP7 inh; Pre-incubated SENP8/Z-RLRGG-aminoluciferin, luciferase luminescence interference;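 active = mean inhibition above about 50% when retested at one dose, limit read from the data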;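 note: plate controls were DMSO wells with completed reaction for no effect and substrate without enzyme for full effect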
An asterisk follows results filed as active; . = not tested or not shown. This is a sample that favours compounds with a hit; in the whole collection about 2.8% have one here.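 Rule for the calls, unless noted: active = mean inhibition above about 50% in the one-dose retest (limit read from the data); inactive = the rest.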

SMILES	HSP90 inh	SENP8 block-1	SENP8 block-2	Platelet DG rel	SENP6 block	SENP7 inh	SENP8 conf	SENP6 conf	SENP7 conf	Casp3 SENP sel	Luc interf
O=C(c1cnn(C(=O)c2ccccc2)c1)c1ccccc1O	2.3	-95.6	-8.5	1.5	-10.6	4.6	.	.	.	.	.
CC(C)(C)c1cc(C(=O)NNC(=O)c2ccc(Cl)cc2)no1	-0.3	7.0	-12.6	-3.6	-5.2	-15.7	.	.	.	.	.
O=C(OCc1ccc(Cl)cc1)c1cnccn1	3.9	13.4	-20.0	-0.4	-11.8	-10.7	.	.	.	.	.
COc1cc(Cl)ccc1OC1(C)CCN(Cc2cccc(OC)c2OC)C1 (stereo unspecified)	.	31.7	.	.	.	.	.	.	.	.	.
Cc1ccc(-c2nc3ccccn3c2NCc2ccc3c(c2)OCO3)cc1	3.5	-298.3	0.6	-0.6	50.7*	-4.1	29.3	19.6	42.9	26.5	40.2
Cn1c(=O)c2cc(NCc3ccccc3)nnc2n(C)c1=O	3.4	-82.8	80.3*	0.3	80.8*	4.6	-3.0	-1.8	-4.6	-4.0	-7.7
COc1ccc(C2=CCCC2)c(OC)c1	.	-8.3	.	.	.	.	.	.	.	.	.
Cc1ccc(S(=O)(=O)CCC(=O)OCC(=O)c2cc(C)n(C)c2C)cc1	.	0.5	-0.6	.	-13.0	2.6	.	.	.	.	.
CCOC(=O)C1(C)C(C(=O)OC)=C(c2ccc(OC)cc2)c2ccccc2N1C(=O)OC (stereo unspecified)	.	-7.1	.	.	.	2.0	.	.	.	.	.
N=C(N)c1ccc(N=Nc2c(O)ccc3c2[nH]c2ccccc23)cc1	.	32.3	.	.	.	.	.	.	.	.	.
CCc1ccccc1OCC(=O)Nc1cc(S(=O)(=O)N(CC)CC)ccc1N1CCOCC1	.	-12.2	1.3	.	13.5	4.0	.	.	.	.	.
Cc1cc2ccccc2c(=O)n1CC(=O)NCC(=O)N(C)Cc1ccccc1	-0.9	-61.8	0.2	-6.1	-5.5	7.7	.	.	.	.	.
OCCCNc1ncnc2sc3c(c12)CCN(Cc1ccccc1)C3	3.9	-277.8	26.4	10.9	54.0*	19.0	3.9	17.7	9.0	3.0	-0.7
Cc1ccc(-c2cc(-c3ccc(F)cc3)n[nH]2)c(O)c1	-1.4	2.2	78.8*	4.4	83.3*	75.5*	86.3*	85.5*	95.4*	42.9	76.1*
Cc1cc(NC(=O)c2ccc3c(c2)OCO3)ccc1NC(=O)c1ccco1	2.2	20.9	91.1*	74.9*	91.2*	92.0*	8.1	89.9*	100.0*	95.6*	89.6*
CCN(C(=O)Cn1nnc(-c2ccccc2)n1)C1CCS(=O)(=O)C1 (stereo unspecified)	.	20.8	-6.6	4.1	-1.3	0.1	.	.	.	.	.
CN(CCc1ccccc1)C(=O)c1[nH]c(C(F)(F)F)nc1-c1ccccc1	.	15.5	.	.	.	.	.	.	.	.	.
Fc1cccc(/C=N/Nc2ccccn2)c1	-3.9	7.8	55.4*	17.6	42.8	74.0*	51.1*	79.0*	95.3*	76.7*	35.2
